Laboratory results reported in PubChem BioAssay (NCI).
About 83,000 compounds went through this panel and 20% of them were active in at least one assay; those are over-represented in the sample as a whole.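 Interpretation: 100, growth as untreated; towards 0, rising growth inhibition; 0, no net growth; 0 to -100, cell death. Compounds scoring below 10 were considered active.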 Calls of active or inactive are those of the source.

How the values were obtained:
Experiment in all cases: NCI-60 one-dose screen, 48 h (100 = growth as untreated, 0 = no growth, -100 = all killed)
Conditions in all cases: 10 µM unless noted
[1] = test system: SK-MEL-2 melanoma
[2] = test system: EKVX NSCLC
[3] = test system: SN12C renal
[4] = test system: UO-31 renal
[5] = test system: TK-10 renal
[6] = test system: ACHN renal
[7] = test system: A498 renal
[8] = test system: CCRF-CEM leukemia
[9] = test system: MOLT-4 leukemia
[10] = test system: CAKI-1 renal

Measured: growth

COc1ccc(/C=C/C(=O)c2ccc(NC(=O)CSc3nnc(-c4ccc(OC)cc4)n3-c3ccccc3)cc2)cc1
inactive: [1] 95.5% | [2] 95.5% | [3] 96.5% | [4] 79.3% | [5] 109% | [6] 106% | [7] 109% | [8] 95% | [9] 88%

COc1cc(/C=C/C(=O)c2ccc(NC(=O)CSc3nnc(-c4ccc(Cl)cc4)n3-c3ccccc3)cc2)cc(OC)c1OC
inactive: [1] 81.1% | [2] 75.1% | [3] 74.5% | [4] 75.6% | [5] 89.4% | [6] 82.4% | [7] 77.5% | [8] 57.8% | [9] 40.8%

CN1CCN(c2ccc(N3Cc4ccccc4OC4=C3C(=O)c3c(O)ccc(O)c3C4=O)cn2)CC1
active: [1] -36.8% | [2] -1.22% | [3] -62% | [4] -99.5% | [5] -98.7% | [6] -100% | [7] -20.7% | [8] -12.7% | [9] -17.8%

CCN(CC)CCCC(C)Nc1cnc(C(=O)Nc2cc(C)cc3cccnc23)cn1 (centres undefined)
inactive: [1] 104% | [2] 77.8% | [3] 77.9% | [4] 63.3% | [5] 86.9% | [6] 77.9% | [7] 70.3% | [8] 54.2% | [9] 46.5%

COC(=O)c1cc2oc(/C=N/NC(=O)c3cc4oc(-c5cccc(C(F)(F)F)c5)cc4[nH]3)cc2n1Cc1ccccc1
active: [8] -26%
inactive: [1] 107% | [2] 117% | [3] 104% | [4] 91.5% | [5] 86.3% | [6] 106% | [7] 85.8% | [9] 77.8%

Oc1ccc(-c2cnc(-c3ccccc3)[nH]2)c(O)c1
inactive: [1] 137% | [2] 107% | [3] 91.6% | [4] 88.7% | [5] 112% | [6] 109% | [7] 110% | [9] 94%
active: [8] -41.7%

O=C1C=CC(=O)N1c1cccc(N2C(=O)C=CC2=O)c1
inactive: [1] 111% | [2] 95.6% | [3] 106% | [4] 28.4% | [5] 33.1% | [7] 111% | [9] 103%
active: [6] -26% | [8] -22.3%

Fc1ccc(-c2nnc(N3CCOCC3)c3ccccc23)cc1
inactive: [1] 111% | [2] 69.5% | [3] 95% | [4] 85.6% | [5] 138% | [6] 103% | [7] 105% | [8] 124% | [9] 243%

Clc1ccccc1Nc1nnc(-c2ccncc2)s1
inactive: [1] 107% | [2] 91.7% | [3] 86% | [4] 90.7% | [5] 111% | [6] 104% | [7] 92.1% | [8] 96% | [9] 93.4%

C=CCn1c(SCC(=O)Nc2ccc(/C(C)=N\O)cc2)nnc1-c1cc(-c2ccc(Cl)cc2)nc2ccccc12
active: [4] -12.5% | [9] -25.3%
inactive: [1] 28.5% | [2] 32% | [3] 33.7% | [5] 31.8% | [6] 20.2% | [7] 21.9% | [8] 11.1%

CCN1CCN(Cc2ccc(NC(=O)c3nc4ccc5[nH]ncc5c4c4c3CCCC4)cc2C(F)(F)F)CC1
active: [3] -75.6% | [4] -91.8% | [5] -33.7% | [6] -97.1% | [8] 3.68% | [9] -28.9%
inactive: [1] 92% | [2] 74.3% | [7] 93.2%

O=C(CCCCCCc1nc2ccc(Br)cc2[nH]1)NO
active: [1] -5.43% | [3] 1.73% | [4] -17.9% | [5] -13.9% | [6] -36.2% | [7] 9.4% | [8] 9.8% | [9] 7.38%
inactive: [2] 28.6%

COc1ccc(-c2nnc(SCC(=O)Nc3ccc(C(=O)/C=C/c4ccc(Cl)cc4)cc3)n2-c2ccccc2)cc1
inactive: [1] 100% | [2] 102% | [3] 101% | [4] 73.8% | [5] 109% | [6] 107% | [7] 116% | [8] 86.5% | [9] 81.5%

CC(C)(C)NC(=O)C(OC(=O)C1CCc2cc(F)ccc2O1)c1ccccc1Cl (centres undefined)
inactive: [1] 102% | [2] 96% | [3] 101% | [4] 72.4% | [5] 99% | [6] 99% | [7] 90.7% | [8] 92.5% | [9] 94.6%

O=C(Nc1ccc2ncnc(Nc3ccc(F)c(Cl)c3)c2c1)c1cccs1
active: [6] 2.83%
inactive: [1] 90.7% | [2] 44.5% | [3] 45.6% | [4] 27.8% | [5] 32.3% | [7] 46% | [8] 76.9% | [9] 71.9%

O=C(O)c1cn(-c2ccccc2)nc1-c1ccc(O)cc1
inactive: [1] 103% | [2] 95.7% | [3] 98.9% | [4] 89.4% | [5] 106% | [6] 99.4% | [7] 74.3% | [8] 94% | [9] 104%

O=C1OC(c2ccc(-c3ccccc3)cc2)=C/C1=C/c1c(Cl)cccc1Cl
active: [8] -14%
inactive: [1] 105% | [2] 86% | [3] 95.3% | [4] 81.1% | [5] 88% | [6] 105% | [7] 93.5% | [9] 97.8%

CCCCn1c(-c2ccc(F)cc2)nc2cc(OC)c(OC)cc2c1=O
active: [8] -46%
inactive: [1] 176% | [2] 105% | [3] 91.3% | [4] 82.2% | [5] 75.1% | [6] 101% | [7] 95.7% | [9] 51.1%

CN(C)c1ccc(N2Cc3ccccc3OC3=C2C(=O)c2c(O)ccc(O)c2C3=O)cn1
active: [1] -51.5% | [2] -15.8% | [3] -91.7% | [4] -99.1% | [5] -93.9% | [6] -100% | [7] -61.1% | [8] -8.39% | [9] -22.4%

COc1ccc(/C=C/C(=O)c2ccc(NC(=O)CSc3nnc(-c4ccc(Cl)cc4)n3-c3ccccc3)cc2)cc1
inactive: [1] 104% | [2] 89.4% | [3] 91.2% | [4] 79.8% | [5] 113% | [6] 103% | [7] 84.6% | [8] 94.9% | [9] 65.5%

C=CCn1c(SCC(=O)Nc2ccc(/C(C)=N\O)cc2)nnc1-c1cc(-c2ccccc2)nc2ccccc12
active: [9] 3.61%
inactive: [1] 72.1% | [2] 55% | [3] 69.3% | [4] 40.6% | [5] 74.5% | [6] 38.4% | [7] 65.1% | [8] 18.2%

COc1ccc(Sc2[nH]c(C=O)c3ccccc23)cc1
active: [8] 0.79%
inactive: [1] 69% | [2] 33.2% | [3] 89% | [4] 57.7% | [5] 34.1% | [6] 87.1% | [7] 33.1% | [9] 41.9%

CC(=O)c1cccc(Nc2ncnc3ccc(NC(=O)c4ccco4)cc23)c1
inactive: [1] 98.1% | [2] 84.8% | [3] 87.4% | [4] 64.8% | [5] 99.6% | [6] 87.1% | [7] 82.4% | [8] 96.5% | [9] 77.5%

NC(N)=N/N=C\c1ccc(OCc2ccccc2)cc1
inactive: [1] 86.6% | [2] 88.6% | [3] 79.5% | [4] 64.6% | [5] 73.4% | [6] 75.7% | [8] 72.3% | [9] 73.8%

O=C(NO)c1ccc(NCc2csc3ccccc23)cc1
inactive: [1] 84.1% | [2] 69.7% | [3] 59.4% | [4] 39.5% | [5] 59.1% | [6] 69.6% | [7] 57.1% | [8] 44.7% | [9] 43.1%

Cc1[nH]n(C(=O)c2ccncc2)c(=O)c1N=Nc1ccc(O)c(C(=O)O)c1
active: [8] -36.1%
inactive: [1] 159% | [2] 127% | [3] 93.6% | [4] 78.9% | [5] 83.2% | [6] 106% | [7] 110% | [9] 87.4%

C#CC[C@@H]1C[C@]2(C)[C@H]3CC[C@@H]4[C@H]5C(C(=C)C)CC[C@]5(C(=O)NCCCCCCCCN)CC[C@@]4(C)[C@]3(C)CC[C@H]2C(C)(C)[C@H]1OC(C)=O (some centres undefined)
inactive: [1] 112% | [2] 103% | [3] 96.3% | [4] 75.5% | [5] 96.5% | [6] 111% | [7] 95.6%
active: [8] -8.23% | [9] 5.47%

CCOCC(O)(c1ccc(Cl)cc1)c1ccc(Cl)cc1
inactive: [1] 102% | [2] 94.1% | [3] 105% | [4] 91.3% | [5] 110% | [6] 98.7% | [7] 112% | [8] 96.1% | [9] 88.7%

C=CCn1c(SCC(=O)Nc2ccc(C(=O)/C=C/c3ccccc3)cc2)nnc1-c1ccc(OC)c(OC)c1
inactive: [1] 85.2% | [2] 80.7% | [3] 74.7% | [4] 55.7% | [5] 87.6% | [6] 86.8% | [7] 75% | [8] 83.7% | [9] 58.2%

O=c1c2sc3ccccc3c2nnn1-c1ccc(F)c(Cl)c1
inactive: [1] 75.4% | [3] 70.2% | [4] 18.1% | [5] 29% | [10] 35.6% | [7] 56.6% | [8] 48.6% | [9] 34.3%
active: [6] 4.64%
